HT1080 IDH1KD tx: qHTS for induction of synthetic lethality in tumor cells producing 2HG: qHTS for the HT-1080-IDH1KD cell line. HT-1080 IDH1 knockdown viability, ATP luminescence, 48 h. actives 2% (n = 360,000). AID 686971, 2013. Potency, µM (highest dose often 46.1 µM), inactives show top-dose activity, negative = toxicity, usual class: cytotoxic;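 also: 0% = DMSO wells and -100% = cell-free medium wells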
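% activity derives from luminescence (CellTiter-Glo), normalised to DMSO and no-cell wells. HT-1080-IDH1KD cells, 750/well, had 48 h compound exposure at 37 °C.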
HT1080-NT tox: qHTS for induction of synthetic lethality in tumor cells producing 2HG: qHTS for the HT-1080-NT fibrosarcoma cell line | HT-1080-NT fibrosarcoma viability, CellTiter-Glo ATP luminescence, 48 h | Potency, µM (highest dose often 46.1 µM), without a hit: top-dose activity, negative = less viability, usual class: cytotoxic | actives 1.6% (n = 360,000) | AID 686970, 2013;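 also: NT is the 2HG producing partner of a matched IDH1 knockdown line; 0% = DMSO-treated cells and -100% = media-only wells without cells; nearly all actives have a fitted effect of over 55% in size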
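750 cells/well, RPMI + 5% FBS; 2 h settle, compound pin-transfer, 48 h at 37 degrees C. CellTiter-Glo 10 min RT, luminescence. Normalized to DMSO and media-only wells.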
TDP1 cell noCPT: qHTS for Inhibitors of human tyrosyl-DNA phosphodiesterase 1 (TDP1): qHTS in cells in absence of CPT | DT40 Tdp1-/- hTDP1 cells, no CPT, ATP luminescence, 48 h | Potency, µM (top dose mostly 46.2 µM), inactives show at the highest dose activity change, negative = growth inhibition, actives largely listed as inhibitors | AID 686978, 2013 | actives 15% (n = 420,000); also: % is scaled to controls: 0 for no effect and ±100 for the full control effect; nearly all actives have a fitted effect of over 55% in size
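Cells were dispensed at 400 per well, compounds added by pin tool, plates incubated ≥48 hr at 37 °C, then CellTiter-Glo added for 30 min at room temperature before luminescence reading. Line: DT40 Tdp1-/- complemented with hTDP1; camptothecin omitted.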
HepG2 viability: qHTS for Inhibitors of TGF-b: Cytotox Counterscreen; AID 588856, 2011; actives 0.76% (n = 410,000); HepG2 CAGA-GFP viability, ATP luminescence, 18 h; Potency, µM (series often up to 46.1 µM), for the others: at the highest dose activity change, negative = cytotoxicity, hits mostly cytotoxic
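HepG2 CAGA-GFP cells (1000/well, DMEM with 1% FBS) received compound, then TGF-beta at 500 pg/mL final, and were incubated 18 hours at 37 degrees C. Viability was read by CellTiter-Glo luminescence. Media-only wells were set as complete cell-killing and DMSO as no toxicity.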
TGFb inhibitor: qHTS for Inhibitors of TGF-b; AID 588855, 2011; actives 1.2% (n = 410,000); Potency, µM (titrated, usually from 46.1 µM), for inactives: at the top dose activity, negative = inhibition, actives largely listed as inhibitors; HepG2 CAGA-GFP TGF-b/SMAD3 reporter, GFP fluorescence, 18 h; TGF-beta stimulated, 500 pg/mL final; also: % is scaled to controls: 0 for no effect and ±100 for the full control effect; nearly all actives have a fitted effect of over 65% in size
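GFP signal (ex488/em500-530) from TGF-beta-stimulated HEPG2 CAGA-GFP cells, 500 pg/mL final, 18 h at 37 degrees C in DMEM plus 1% FBS, normalized to unstimulated and DMSO-stimulated controls.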
DT40 TDP1 CPT: qHTS for Inhibitors of human tyrosyl-DNA phosphodiesterase 1 (TDP1): qHTS in cells in presence of CPT | chicken DT40 Tdp1-/-;hTDP1 cells + 20 nM CPT, ATP luminescence, 48 h | Potency, µM (doses to about 46.2 µM), for the others: top-dose activity change, negative = growth inhibition, actives largely listed as inhibitors | actives 12% (n = 420,000); also: % is scaled to controls: 0 for no effect and ±100 for the full control effect; nearly all actives have a fitted effect of over 55% in size
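Chicken DT40 Tdp1-/- cells complemented with human TDP1, 400 cells/well, exposed to compounds plus 20 nM camptothecin for at least 48 h at 37 C; viability read as ATP content by CellTiter-Glo luminescence.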
Numbers without * were called inactive; ? = inconclusive; nt = no result given; [ ] = remark or other dose. The list is not random: actives were taken first. Their share in the collection is about 17%. Calls follow the shape of the dose curve; as a rule, active = well fitted curve in the direction sought with a large enough effect; inconclusive = small, poorly fitted or top-dose-only effect, or another doubt; inactive = no such curve, though single readings can be large; an effect the other way counts as inactive or inconclusive. Potency is read from the fitted curve at half-maximal effect.

SMILES	HT1080 IDH1KD tx	HT1080-NT tox	TDP1 cell noCPT	HepG2 viability	TGFb inhibitor	DT40 TDP1 CPT
COc1ccc(CNC(=O)c2ccc(N3CCC4(CC3)CC(c3ccc(Cl)cc3)=NO4)c([N+](=O)[O-])c2)cc1	0%	-4%	0.92µM*	-7%	-17%	?
NS(=O)(=O)c1ccc(CNS(=O)(=O)c2cccc3nonc23)cc1	10%	9%	-3%	6.3µM*	0%	3%
CC(C)CN1C(=O)CSCC1(C)C(=O)Nc1ccc2c(c1)OCCO2 (centres undefined)	17%	2%	-19%	nt	nt	-24%
Cc1ccc(NC(=S)NNC(=S)Nc2cccc(C(F)(F)F)c2)cc1	?	-14%	29µM*	-24%	-9%	?
CCOC(=O)CNC(=O)Cn1cnc2c(oc3ccccc32)c1=O	8%	3%	13%	4%	8%	-15%
COCc1ccc(CN2CCCC(CO)(Cc3ccccc3C)C2)o1 (centres undefined)	-7%	-8%	?	0%	0%	-8%
COC(=O)c1c(NC(=O)COc2ccc(OC)cc2)sc2c1CCC(C)C2 (centres undefined)	nt	nt	7.3µM*	-100%	13µM*	?
COc1ccc2[nH]cc(CCNC(=O)Nc3ccccc3C)c2c1	13%	18%	-7%	-8%	-7%	26%
COc1ccc(CCC(C)NCc2ccccc2OC)cc1 (centres undefined)	-5%	0%	?	-30%	-13%	26µM*
Cc1ccccc1OCC(=O)Nc1ccc2[nH]c(=O)sc2c1	nt	nt	16µM*	-27%	-17%	?
O=C(NCc1ccncc1)c1nnc(Cc2c(F)cccc2Cl)o1	1%	-2%	-14%	5%	0%	-26%
COc1ccc(NC(=O)N2CCc3c([nH]c4ccc(OC)cc34)C2c2ccc(OC)cc2)cc1 (centres undefined)	nt	nt	21µM*	-13%	-16%	?
CSc1ncc(C(=O)Nc2ccccc2F)c(-c2ccccc2)n1	-1%	-2%	0%	1%	-13%	-9%
COc1ccccc1NC(=O)c1cc2ccccc2o/c1=N\O	0%	-1%	21µM*	-9%	-14%	21µM*
Cc1ccc(Cl)cc1N1CCN(Cc2nc3c(c(=O)[nH]c(=O)n3C)n2Cc2ccccc2F)CC1	?	?	23µM*	-106%	?	?
C[C@@H]1CN([C@H](C)CO)C(=O)CCCn2nncc2CO[C@H]1CN(C)Cc1ccc(-c2ccccc2)cc1	-7%	-7%	?	-42%	?	?
COc1cccc(CNC(=O)c2oc3c(c2C)-c2nn(Cc4cccc(Cl)c4)cc2CC3)c1OC	nt	nt	21µM*	-5%	-19%	16µM*
CCOC(=O)c1ccc(S(=O)(=O)NNS(=O)(=O)c2ccc(C)cc2)cc1	10%	3%	1%	-10%	-5%	11%
Cc1ccc(S(=O)(=O)N2CCN(c3nc(-c4cccnc4)nc4ccccc34)CC2)cc1	1%	19%	11µM*	nt	nt	13µM*
Cc1cccc(C)c1NC(=O)C(C)c1ccc(-c2ccccc2)c(F)c1 (centres undefined)	-24%	-19%	16µM*	0%	?	23µM*

High-throughput results: PubChem BioAssay, National Center for Advancing Translational Sciences (NCATS)
